# Assay results from publication PMC11006913.
# Legend:
# Assay in all cases: PBM; 200 nM protein, PBS
# Conditions in all cases: dsDNA, one strand shown
# [1] = molecular target: HOXC9 (Homo sapiens, UniProt P31274 178-260, K195R)
# [2] = molecular target: HOXC9 (Homo sapiens, UniProt P31274 178-260)
# [3] = molecular target: MSX2 (Homo sapiens, UniProt P35548 130-214, R199I)
# [4] = molecular target: HOXC9 (Homo sapiens, UniProt P31274 178-260, R193K)
# [5] = molecular target: MSX2 (Homo sapiens, UniProt P35548 130-214)
# [6] = molecular target: HOXC9 (Homo sapiens, UniProt P31274 178-260, R222W)
# [7] = molecular target: MSX2 (Homo sapiens, UniProt P35548 130-214, F161Y)
# [8] = molecular target: HOXD13 (Homo sapiens, UniProt P35453 263-343, T313R)
# [9] = molecular target: HOXD13 (Homo sapiens, UniProt P35453 263-343)
# [10] = molecular target: HOXD13 (Homo sapiens, UniProt P35453 263-343, T313A)
# [11] = molecular target: HOXB6 (Homo sapiens, UniProt P17509 132-218, K202E)
# [12] = molecular target: HOXB6 (Homo sapiens, UniProt P17509 132-218)
# [13] = molecular target: HOXA2 (Homo sapiens, UniProt O43364 129-215, R185T)
# [14] = molecular target: HOXA2 (Homo sapiens, UniProt O43364 129-215, R185K)
# [15] = molecular target: HOXA2 (Homo sapiens, UniProt O43364 129-215, Y150S)
# [16] = molecular target: HOXA2 (Homo sapiens, UniProt O43364 129-215)
# [17] = molecular target: T1, NKX2-6 (Homo sapiens, UniProt A6NCS4 118-204, R150C)
# T1 sequence: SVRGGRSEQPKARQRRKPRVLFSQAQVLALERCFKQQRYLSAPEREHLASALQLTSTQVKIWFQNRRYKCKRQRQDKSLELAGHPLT
# [18] = molecular target: ALX1 (Homo sapiens, UniProt Q15699 118-204, L144V)
# [19] = molecular target: ALX1 (Homo sapiens, UniProt Q15699 118-204, L144R)
# [20] = molecular target: ALX1 (Homo sapiens, UniProt Q15699 118-204)
# [21] = molecular target: ALX3 (Homo sapiens, UniProt O95076 139-225, N203Q)
# [22] = molecular target: ALX3 (Homo sapiens, UniProt O95076 139-225)
# [23] = molecular target: VAX1 (Homo sapiens, UniProt Q5SQQ9 86-172)
# [24] = molecular target: ALX3 (Homo sapiens, UniProt O95076 139-225, L168Q)
# [25] = molecular target: ALX3 (Homo sapiens, UniProt O95076 139-225, L168V)
# [26] = molecular target: VAX1 (Homo sapiens, UniProt Q5SQQ9 86-172, T142I)
# [27] = molecular target: ALX3 (Homo sapiens, UniProt O95076 139-225, N203S)
# [28] = molecular target: VAX1 (Homo sapiens, UniProt Q5SQQ9 86-172, K157R)
# Sequence of VAX1 (Homo sapiens, UniProt Q5SQQ9 86-172, K157R) (Q5SQQ9 86-172 K157R): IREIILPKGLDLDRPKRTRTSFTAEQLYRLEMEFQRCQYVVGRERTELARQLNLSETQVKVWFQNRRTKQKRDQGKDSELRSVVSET
# Sequence of MSX2 (Homo sapiens, UniProt P35548 130-214) (P35548 130-214): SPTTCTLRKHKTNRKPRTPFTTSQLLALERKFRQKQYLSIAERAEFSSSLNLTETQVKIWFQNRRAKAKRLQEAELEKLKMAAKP
# Sequence of MSX2 (Homo sapiens, UniProt P35548 130-214, F161Y) (P35548 130-214 F161Y): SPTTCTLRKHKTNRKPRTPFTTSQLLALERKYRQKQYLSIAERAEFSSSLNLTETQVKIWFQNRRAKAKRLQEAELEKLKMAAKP
# Sequence of HOXD13 (Homo sapiens, UniProt P35453 263-343, T313R) (P35453 263-343 T313R): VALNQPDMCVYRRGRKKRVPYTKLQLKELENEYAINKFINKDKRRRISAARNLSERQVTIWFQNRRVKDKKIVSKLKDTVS
# Sequence of HOXC9 (Homo sapiens, UniProt P31274 178-260) (P31274 178-260): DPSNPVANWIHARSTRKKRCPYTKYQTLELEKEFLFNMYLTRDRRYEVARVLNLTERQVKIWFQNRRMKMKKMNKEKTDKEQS
# Sequence of MSX2 (Homo sapiens, UniProt P35548 130-214, R199I) (P35548 130-214 R199I): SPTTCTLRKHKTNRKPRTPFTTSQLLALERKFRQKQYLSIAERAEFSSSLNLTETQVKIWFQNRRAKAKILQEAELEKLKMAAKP
# Sequence of HOXD13 (Homo sapiens, UniProt P35453 263-343) (P35453 263-343): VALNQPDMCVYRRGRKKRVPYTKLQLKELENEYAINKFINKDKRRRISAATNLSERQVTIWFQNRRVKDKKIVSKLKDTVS
# Sequence of HOXC9 (Homo sapiens, UniProt P31274 178-260, R193K) (P31274 178-260 R193K): as the sequence (P31274 178-260) above, with R16K counted along it
# Sequence of HOXC9 (Homo sapiens, UniProt P31274 178-260, R222W) (P31274 178-260 R222W): as the sequence (P31274 178-260) above, with R45W counted along it
# Sequence of HOXC9 (Homo sapiens, UniProt P31274 178-260, K195R) (P31274 178-260 K195R): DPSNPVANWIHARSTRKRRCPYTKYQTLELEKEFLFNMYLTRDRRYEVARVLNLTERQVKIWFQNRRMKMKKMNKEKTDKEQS
# Sequence of HOXD13 (Homo sapiens, UniProt P35453 263-343, T313A) (P35453 263-343 T313A): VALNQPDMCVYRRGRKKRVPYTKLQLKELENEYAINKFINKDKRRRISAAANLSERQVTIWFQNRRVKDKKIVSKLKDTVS
# Sequence of VAX1 (Homo sapiens, UniProt Q5SQQ9 86-172) (Q5SQQ9 86-172): as the sequence (Q5SQQ9 86-172 K157R) above, with R72K counted along it
# Sequence of ALX1 (Homo sapiens, UniProt Q15699 118-204) (Q15699 118-204): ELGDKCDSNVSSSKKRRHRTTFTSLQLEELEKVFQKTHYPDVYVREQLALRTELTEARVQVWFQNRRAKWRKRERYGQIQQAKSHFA
# Sequence of ALX1 (Homo sapiens, UniProt Q15699 118-204, L144R) (Q15699 118-204 L144R): as the sequence (Q15699 118-204) above, with L27R counted along it
# Sequence of HOXB6 (Homo sapiens, UniProt P17509 132-218) (P17509 132-218): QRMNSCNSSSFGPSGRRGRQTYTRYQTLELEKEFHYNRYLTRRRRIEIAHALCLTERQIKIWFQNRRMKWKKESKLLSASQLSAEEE
# Sequence of HOXA2 (Homo sapiens, UniProt O43364 129-215, R185K) (O43364 129-215 R185K): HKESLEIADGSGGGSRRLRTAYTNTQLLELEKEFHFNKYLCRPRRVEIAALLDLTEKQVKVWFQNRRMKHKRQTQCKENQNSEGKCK
# Sequence of ALX3 (Homo sapiens, UniProt O95076 139-225, N203S) (O95076 139-225 N203S): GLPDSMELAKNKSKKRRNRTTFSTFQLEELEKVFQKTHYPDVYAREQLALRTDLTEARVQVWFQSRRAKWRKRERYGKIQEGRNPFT
# Sequence of ALX3 (Homo sapiens, UniProt O95076 139-225, N203Q) (O95076 139-225 N203Q): as the sequence (O95076 139-225 N203S) above, with S65Q counted along it
# Sequence of HOXA2 (Homo sapiens, UniProt O43364 129-215, R185T) (O43364 129-215 R185T): as the sequence (O43364 129-215 R185K) above, with K57T counted along it
# Sequence of ALX3 (Homo sapiens, UniProt O95076 139-225, L168V) (O95076 139-225 L168V): as the sequence (O95076 139-225 N203S) above, with L30V, S65N counted along it
# Sequence of ALX3 (Homo sapiens, UniProt O95076 139-225, L168Q) (O95076 139-225 L168Q): as the sequence (O95076 139-225 N203S) above, with L30Q, S65N counted along it
# Sequence of HOXA2 (Homo sapiens, UniProt O43364 129-215, Y150S) (O43364 129-215 Y150S): as the sequence (O43364 129-215 R185K) above, with Y22S, K57R counted along it
# Sequence of ALX3 (Homo sapiens, UniProt O95076 139-225) (O95076 139-225): as the sequence (O95076 139-225 N203S) above, with S65N counted along it
# Sequence of HOXB6 (Homo sapiens, UniProt P17509 132-218, K202E) (P17509 132-218 K202E): as the sequence (P17509 132-218) above, with K71E counted along it
# Sequence of VAX1 (Homo sapiens, UniProt Q5SQQ9 86-172, T142I) (Q5SQQ9 86-172 T142I): as the sequence (Q5SQQ9 86-172 K157R) above, with T57I, R72K counted along it
# Sequence of HOXA2 (Homo sapiens, UniProt O43364 129-215) (O43364 129-215): as the sequence (O43364 129-215 R185K) above, with K57R counted along it
# Sequence of ALX1 (Homo sapiens, UniProt Q15699 118-204, L144V) (Q15699 118-204 L144V): as the sequence (Q15699 118-204) above, with L27V counted along it
sequence,measurement,setting,value
CGGGCCAG,binding signal,[1],"9.64 upbm affinity estimate (log intensity, higher = more binding, comparable within an allelic series)"
same,binding signal,[2],"9.85 upbm affinity estimate (log intensity, higher = more binding, comparable within an allelic series)"
same,binding signal,[3],"9.53 upbm affinity estimate (log intensity, higher = more binding, comparable within an allelic series)"
same,binding signal,[4],"9.73 upbm affinity estimate (log intensity, higher = more binding, comparable within an allelic series)"
same,binding signal,[5],"9.56 upbm affinity estimate (log intensity, higher = more binding, comparable within an allelic series)"
same,binding signal,[6],"9.77 upbm affinity estimate (log intensity, higher = more binding, comparable within an allelic series)"
same,binding signal,[7],"9.66 upbm affinity estimate (log intensity, higher = more binding, comparable within an allelic series)"
TCGGGCCA,binding signal,[1],"9.7 upbm affinity estimate (log intensity, higher = more binding, comparable within an allelic series)"
same,binding signal,[2],"9.78 upbm affinity estimate (log intensity, higher = more binding, comparable within an allelic series)"
same,binding signal,[3],"9.6 upbm affinity estimate (log intensity, higher = more binding, comparable within an allelic series)"
same,binding signal,[8],"9.55 upbm affinity estimate (log intensity, higher = more binding, comparable within an allelic series)"
same,binding signal,[4],"9.72 upbm affinity estimate (log intensity, higher = more binding, comparable within an allelic series)"
same,binding signal,[9],"9.44 upbm affinity estimate (log intensity, higher = more binding, comparable within an allelic series)"
same,binding signal,[5],"9.63 upbm affinity estimate (log intensity, higher = more binding, comparable within an allelic series)"
same,binding signal,[10],"9.66 upbm affinity estimate (log intensity, higher = more binding, comparable within an allelic series)"
same,binding signal,[6],"9.7 upbm affinity estimate (log intensity, higher = more binding, comparable within an allelic series)"
same,binding signal,[7],"9.51 upbm affinity estimate (log intensity, higher = more binding, comparable within an allelic series)"
CCCCCCAC,binding signal,[1],"9.36 upbm affinity estimate (log intensity, higher = more binding, comparable within an allelic series)"
same,binding signal,[11],"8.84 upbm affinity estimate (log intensity, higher = more binding, comparable within an allelic series)"
same,binding signal,[2],"9.41 upbm affinity estimate (log intensity, higher = more binding, comparable within an allelic series)"
same,binding signal,[8],"9.08 upbm affinity estimate (log intensity, higher = more binding, comparable within an allelic series)"
same,binding signal,[4],"9.4 upbm affinity estimate (log intensity, higher = more binding, comparable within an allelic series)"
same,binding signal,[9],"9.3 upbm affinity estimate (log intensity, higher = more binding, comparable within an allelic series)"
same,binding signal,[10],"9.15 upbm affinity estimate (log intensity, higher = more binding, comparable within an allelic series)"
same,binding signal,[6],"9.29 upbm affinity estimate (log intensity, higher = more binding, comparable within an allelic series)"
same,binding signal,[12],"8.7 upbm affinity estimate (log intensity, higher = more binding, comparable within an allelic series)"
CTTATAAA,binding signal,[1],"11.3 upbm affinity estimate (log intensity, higher = more binding, comparable within an allelic series)"
same,binding signal,[2],"11.2 upbm affinity estimate (log intensity, higher = more binding, comparable within an allelic series)"
same,binding signal,[8],"10.7 upbm affinity estimate (log intensity, higher = more binding, comparable within an allelic series)"
same,binding signal,[4],"11.2 upbm affinity estimate (log intensity, higher = more binding, comparable within an allelic series)"
same,binding signal,[9],"11.8 upbm affinity estimate (log intensity, higher = more binding, comparable within an allelic series)"
same,binding signal,[10],"11.5 upbm affinity estimate (log intensity, higher = more binding, comparable within an allelic series)"
CTCCACGC,binding signal,[1],"9.69 upbm affinity estimate (log intensity, higher = more binding, comparable within an allelic series)"
same,binding signal,[2],"9.61 upbm affinity estimate (log intensity, higher = more binding, comparable within an allelic series)"
same,binding signal,[3],"9.56 upbm affinity estimate (log intensity, higher = more binding, comparable within an allelic series)"
same,binding signal,[4],"9.6 upbm affinity estimate (log intensity, higher = more binding, comparable within an allelic series)"
same,binding signal,[5],"9.47 upbm affinity estimate (log intensity, higher = more binding, comparable within an allelic series)"
same,binding signal,[6],"9.78 upbm affinity estimate (log intensity, higher = more binding, comparable within an allelic series)"
same,binding signal,[7],"9.61 upbm affinity estimate (log intensity, higher = more binding, comparable within an allelic series)"
CACGCGGG,binding signal,[1],"9.44 upbm affinity estimate (log intensity, higher = more binding, comparable within an allelic series)"
same,binding signal,[13],"7.04 upbm affinity estimate (log intensity, higher = more binding, comparable within an allelic series)"
same,binding signal,[2],"9.53 upbm affinity estimate (log intensity, higher = more binding, comparable within an allelic series)"
same,binding signal,[4],"9.49 upbm affinity estimate (log intensity, higher = more binding, comparable within an allelic series)"
same,binding signal,[14],"10.2 upbm affinity estimate (log intensity, higher = more binding, comparable within an allelic series)"
same,binding signal,[6],"9.63 upbm affinity estimate (log intensity, higher = more binding, comparable within an allelic series)"
same,binding signal,[15],"10.4 upbm affinity estimate (log intensity, higher = more binding, comparable within an allelic series)"
same,binding signal,[16],"7.18 upbm affinity estimate (log intensity, higher = more binding, comparable within an allelic series)"
CCGGGTAC,binding signal,[1],"9.59 upbm affinity estimate (log intensity, higher = more binding, comparable within an allelic series)"
same,binding signal,[17],"9.58 upbm affinity estimate (log intensity, higher = more binding, comparable within an allelic series)"
same,binding signal,[2],"9.74 upbm affinity estimate (log intensity, higher = more binding, comparable within an allelic series)"
same,binding signal,[18],"6.43 upbm affinity estimate (log intensity, higher = more binding, comparable within an allelic series)"
same,binding signal,[4],"9.61 upbm affinity estimate (log intensity, higher = more binding, comparable within an allelic series)"
same,binding signal,[19],"6.2 upbm affinity estimate (log intensity, higher = more binding, comparable within an allelic series)"
same,binding signal,[6],"9.63 upbm affinity estimate (log intensity, higher = more binding, comparable within an allelic series)"
same,binding signal,[20],"6.38 upbm affinity estimate (log intensity, higher = more binding, comparable within an allelic series)"
CACAATTA,binding signal,[1],"11.7 upbm affinity estimate (log intensity, higher = more binding, comparable within an allelic series)"
same,binding signal,[2],"11.7 upbm affinity estimate (log intensity, higher = more binding, comparable within an allelic series)"
same,binding signal,[3],"12.1 upbm affinity estimate (log intensity, higher = more binding, comparable within an allelic series)"
same,binding signal,[4],"11.7 upbm affinity estimate (log intensity, higher = more binding, comparable within an allelic series)"
same,binding signal,[5],"13.4 upbm affinity estimate (log intensity, higher = more binding, comparable within an allelic series)"
same,binding signal,[7],"13 upbm affinity estimate (log intensity, higher = more binding, comparable within an allelic series)"
TCCAGGGA,binding signal,[1],"9.73 upbm affinity estimate (log intensity, higher = more binding, comparable within an allelic series)"
same,binding signal,[17],"9.47 upbm affinity estimate (log intensity, higher = more binding, comparable within an allelic series)"
same,binding signal,[2],"9.67 upbm affinity estimate (log intensity, higher = more binding, comparable within an allelic series)"
same,binding signal,[4],"9.68 upbm affinity estimate (log intensity, higher = more binding, comparable within an allelic series)"
same,binding signal,[6],"9.68 upbm affinity estimate (log intensity, higher = more binding, comparable within an allelic series)"
ACGATAAA,binding signal,[1],"11.7 upbm affinity estimate (log intensity, higher = more binding, comparable within an allelic series)"
same,binding signal,[2],"11.8 upbm affinity estimate (log intensity, higher = more binding, comparable within an allelic series)"
same,binding signal,[8],"10.1 upbm affinity estimate (log intensity, higher = more binding, comparable within an allelic series)"
same,binding signal,[4],"11.8 upbm affinity estimate (log intensity, higher = more binding, comparable within an allelic series)"
same,binding signal,[9],"10.8 upbm affinity estimate (log intensity, higher = more binding, comparable within an allelic series)"
CCTCCCAG,binding signal,[1],"9.59 upbm affinity estimate (log intensity, higher = more binding, comparable within an allelic series)"
same,binding signal,[2],"9.7 upbm affinity estimate (log intensity, higher = more binding, comparable within an allelic series)"
same,binding signal,[21],"7.74 upbm affinity estimate (log intensity, higher = more binding, comparable within an allelic series)"
same,binding signal,[4],"9.59 upbm affinity estimate (log intensity, higher = more binding, comparable within an allelic series)"
same,binding signal,[22],"7.69 upbm affinity estimate (log intensity, higher = more binding, comparable within an allelic series)"
same,binding signal,[23],"7.07 upbm affinity estimate (log intensity, higher = more binding, comparable within an allelic series)"
same,binding signal,[24],"7.76 upbm affinity estimate (log intensity, higher = more binding, comparable within an allelic series)"
same,binding signal,[6],"9.67 upbm affinity estimate (log intensity, higher = more binding, comparable within an allelic series)"
same,binding signal,[25],"7.74 upbm affinity estimate (log intensity, higher = more binding, comparable within an allelic series)"
same,binding signal,[26],"7.13 upbm affinity estimate (log intensity, higher = more binding, comparable within an allelic series)"
same,binding signal,[27],"7.72 upbm affinity estimate (log intensity, higher = more binding, comparable within an allelic series)"
same,binding signal,[28],"6.95 upbm affinity estimate (log intensity, higher = more binding, comparable within an allelic series)"
